Growth data for eight compounds are collected here from PubChem BioAssay (NCI).

Among the test systems are HCT-15 colon; HT29 colon; SNB-75 CNS; SNB-19 CNS; U251 CNS; PC-3 prostate; SK-MEL-5 melanoma; UACC-62 melanoma; LOX IMVI melanoma; SK-MEL-28 melanoma; SK-MEL-2 melanoma; SN12C renal; UO-31 renal; TK-10 renal; ACHN renal; CAKI-1 renal; A498 renal; CCRF-CEM leukemia; MOLT-4 leukemia.
What all share (assay): NCI-60 one-dose screen, 48 h (100 = growth as untreated, 0 = no growth, -100 = all killed)
Common to all, as to settings: 10 µM

This is part of a sample that, as a whole, favours compounds with a hit. Of some 83,000 tested, about 20% had one in any assay.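 How to read the values: 0–100, growth inhibition (40 = 60% inhibited); 0, no net growth; -100 to 0, cell death (-40 = 40% of starting cells died; -100 = all dead).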 Unmarked numbers belong to inactive results. The source made the active and inactive calls. The calls were made as follows: active = growth percent below 10; inactive = the rest.

Consider `COc1cccc(C(=O)NNc2nc(N3CCN(C4CCCCC4)CC3)nc(N3CCN(C(c4ccccc4)c4ccccc4)CC3)n2)c1`, for which the growth in the experiment with HCT-15 colon was 25.4%; with HT29 colon, 24%; with SNB-75 CNS, 63.6%; with SNB-19 CNS, 47.7%; in the experiment with U251 CNS, 32.6%; in the experiment with PC-3 prostate it was 21%. Further, the growth in the experiment with SK-MEL-5 melanoma was -85.1% (active); in the experiment on UACC-62 melanoma, 39.6%; in the experiment with LOX IMVI melanoma it was 7.83% (active); in the experiment on SK-MEL-28 melanoma, 64.3%; in the experiment on SK-MEL-2 melanoma it was 87.3%; in the experiment on SN12C renal it was 51.8%. Also, the growth is 32.9% in the experiment on UO-31 renal; 46.1% with TK-10 renal; 70.2% in the experiment with ACHN renal; 59.4% in the experiment on CAKI-1 renal; 49.2% with A498 renal; 39.9% in the experiment on CCRF-CEM leukemia. The growth in the experiment on MOLT-4 leukemia was 15.5%.
For the compound `Nc1ncncc1-c1ccc(F)cc1`, the growth in the experiment on HCT-15 colon is 103%; in the experiment on HT29 colon it was 113%; in the experiment with SNB-75 CNS, 85.3%; in the experiment on SNB-19 CNS it was 106%; with U251 CNS, 103%; in the experiment on PC-3 prostate it was 103%. For the same compound, the growth is 104% with SK-MEL-5 melanoma; 107% with UACC-62 melanoma; 98.7% with LOX IMVI melanoma; 115% with SK-MEL-28 melanoma; 132% in the experiment on SK-MEL-2 melanoma; 107% in the experiment with SN12C renal. Moreover, the growth was 103% in the experiment with UO-31 renal; 116% in the experiment with TK-10 renal; 108% in the experiment with ACHN renal; 98.5% in the experiment on CAKI-1 renal; 95.2% in the experiment on A498 renal; 109% in the experiment on CCRF-CEM leukemia. The growth with MOLT-4 leukemia is 98.4%.
In the case of `FC(F)(F)c1ccc(-c2nc(-c3nc4cc(Cl)c(Cl)cc4[nH]3)c3ccccn23)cc1`, the growth in the experiment on HCT-15 colon was 82.6%; in the experiment with HT29 colon, 55.9%; in the experiment with SNB-75 CNS, -16.1% (active); in the experiment on SNB-19 CNS, 84.4%; in the experiment on U251 CNS, 47.6%; in the experiment on PC-3 prostate, 48.3%. Moreover, the growth was 53.4% with SK-MEL-5 melanoma; 71.1% in the experiment on UACC-62 melanoma; 62.6% in the experiment on LOX IMVI melanoma; 57.4% with SK-MEL-28 melanoma; 68.6% in the experiment on SK-MEL-2 melanoma; 84.4% with SN12C renal. For the same compound, the growth in the experiment on UO-31 renal is 58.5%; with TK-10 renal it was 16.7%; in the experiment on ACHN renal, 63.6%; in the experiment on CAKI-1 renal it was 83.9%; in the experiment on A498 renal, 38.5%; with CCRF-CEM leukemia, 81.6%. Further, the growth in the experiment on MOLT-4 leukemia was 63.5%.
Regarding `CCc1nn2c(-c3ccccc3)c(-c3cc(OC)c(OC)c(OC)c3)nc2s1`, the growth in the experiment on HCT-15 colon is 72.9%; in the experiment with HT29 colon it was 74.5%; in the experiment on SNB-75 CNS it was 45.9%; with SNB-19 CNS, 85.3%; in the experiment with U251 CNS, 98.8%; with PC-3 prostate, 71.4%. The growth in the experiment on SK-MEL-5 melanoma is 71.9%; in the experiment on UACC-62 melanoma, 71.8%; in the experiment with LOX IMVI melanoma, 88.2%; with SK-MEL-28 melanoma, 29.5%; with SK-MEL-2 melanoma, 37.9%; in the experiment on SN12C renal, 88.1%. Also, the growth in the experiment with UO-31 renal was 57.6%; in the experiment on TK-10 renal, 82.2%; in the experiment with ACHN renal, 85.8%; in the experiment on CAKI-1 renal, 69.4%; with A498 renal, 62.5%; in the experiment on CCRF-CEM leukemia, 70.9%. Also, in the experiment with MOLT-4 leukemia, the growth was 72.4%.
As for `Clc1ccc(-c2nc(-c3cccs3)cn3ccnc23)cc1`, the growth with HCT-15 colon was 31.2%; in the experiment on HT29 colon, 41.6%; in the experiment with SNB-75 CNS, 68.1%; in the experiment with SNB-19 CNS, 88.6%; in the experiment on U251 CNS, 82.5%; in the experiment with PC-3 prostate, 62.4%. Moreover, the growth with SK-MEL-5 melanoma is 53.2%; in the experiment with UACC-62 melanoma, 60.2%; in the experiment with LOX IMVI melanoma, 61.4%; in the experiment with SK-MEL-28 melanoma it was 92.5%; in the experiment with SK-MEL-2 melanoma it was 70.6%; in the experiment with SN12C renal, 85.3%. Further, the growth in the experiment with UO-31 renal was 45.9%; in the experiment with TK-10 renal, 60.7%; in the experiment on ACHN renal, 91.2%; in the experiment with CAKI-1 renal it was 59%; in the experiment on A498 renal, 90.5%; in the experiment on CCRF-CEM leukemia, 65.3%. Also, the growth in the experiment with MOLT-4 leukemia was 62.4%.
Regarding `CC(=O)O[C@H]1CC[C@@]2(C)[C@@H](CC[C@@H]3[C@@H]2CC[C@]2(C)C=C(C=O)C[C@@H]32)C1`, the growth with HCT-15 colon is 27.5%; with HT29 colon, 31.4%; in the experiment on SNB-75 CNS it was 69.5%; with SNB-19 CNS, 82.5%; in the experiment on U251 CNS it was 22.9%; in the experiment with PC-3 prostate, 62.5%. In addition, the growth was 75.7% in the experiment on SK-MEL-5 melanoma; 78.8% with UACC-62 melanoma; -71% (active) with LOX IMVI melanoma; 70% in the experiment on SK-MEL-28 melanoma; 73.7% in the experiment with SK-MEL-2 melanoma; 58.9% with SN12C renal. In addition, the growth in the experiment on UO-31 renal was 93%; in the experiment with TK-10 renal, 120%; in the experiment with ACHN renal, 95%; in the experiment with CAKI-1 renal it was 91%; in the experiment on A498 renal it was 94.9%; in the experiment with CCRF-CEM leukemia, -20.8% (active). Further, in the experiment on MOLT-4 leukemia, the growth was -29.1% (active).
For `Cc1cc(Cl)ccc1Nc1nc(C(F)(F)F)ccc1C(=O)N/N=C/c1ccccc1Cl`, the growth was 22.9% in the experiment on HCT-15 colon; 14.7% with HT29 colon; 37.9% in the experiment on SNB-75 CNS; 29.5% with SNB-19 CNS; 22.5% with U251 CNS; 8.2% (active) in the experiment on PC-3 prostate. In addition, the growth in the experiment on SK-MEL-5 melanoma was -54.4% (active); in the experiment with UACC-62 melanoma, -4.83% (active); in the experiment with LOX IMVI melanoma it was 20.1%; in the experiment with SK-MEL-28 melanoma it was 37.2%; in the experiment with SK-MEL-2 melanoma, 19.2%; in the experiment with SN12C renal, 19.6%. Also, the growth with UO-31 renal is 7.23% (active); in the experiment with TK-10 renal it was 19%; in the experiment on ACHN renal it was 16%; with CAKI-1 renal it was 5.28% (active); with A498 renal it was 21.8%; in the experiment with CCRF-CEM leukemia, 14.7%. In addition, the growth with MOLT-4 leukemia was 41.2%.
Consider `COc1ccc(-c2csc(NC(=O)CO[N+](=O)[O-])n2)cc1`, for which the growth in the experiment with HCT-15 colon is 104%; in the experiment with HT29 colon, 105%; in the experiment on SNB-75 CNS, 96.1%; in the experiment with SNB-19 CNS it was 102%; in the experiment on U251 CNS, 98.6%; in the experiment on PC-3 prostate, 80.7%. For the same compound, the growth is 30.3% in the experiment on SK-MEL-5 melanoma; 101% with UACC-62 melanoma; 88% in the experiment on LOX IMVI melanoma; 105% in the experiment on SK-MEL-28 melanoma; 81.6% in the experiment with SK-MEL-2 melanoma; 102% with SN12C renal. In addition, the growth in the experiment with UO-31 renal was 83.1%; in the experiment with TK-10 renal, 106%; in the experiment on ACHN renal, 101%; in the experiment on CAKI-1 renal, 95.2%; in the experiment on A498 renal, 126%; in the experiment on CCRF-CEM leukemia, 97.9%. The growth in the experiment on MOLT-4 leukemia was 93.1%.
